# Experimental data published in PubChem BioAssay (Tox21).
# Active and inactive are the calls of the source. Where a call stands in place of a potency, no number is given. The call rests on the fitted dose curve.
# Biological target: Acetylcholinesterase (Homo sapiens) (UniProt P22303)
# Experiment: Acetylcholinesterase (AChE) small molecule antagonists: enzyme-based qHTS assay with human liver microsomes (AID 1347399); further: nearly all actives have a fitted effect of over 60% in size
# Conditions: Potency: qHTS inhibition; outcome: qHTS inhibition; series mostly up to 115 µM
# In short: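 Recombinant human AChE (50 mU/mL in the enzyme mix) and human liver microsomes (0.25 mg/mL final) were preincubated with compound and NADPH (0.25 mg/mL final) for 30 min at 37 C. Acetylthiocholine/DTNB was then added; thiocholine was read colorimetrically after 10 min at room temperature.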
# Sequence of Acetylcholinesterase (Homo sapiens) (P22303 whole entry, looked up): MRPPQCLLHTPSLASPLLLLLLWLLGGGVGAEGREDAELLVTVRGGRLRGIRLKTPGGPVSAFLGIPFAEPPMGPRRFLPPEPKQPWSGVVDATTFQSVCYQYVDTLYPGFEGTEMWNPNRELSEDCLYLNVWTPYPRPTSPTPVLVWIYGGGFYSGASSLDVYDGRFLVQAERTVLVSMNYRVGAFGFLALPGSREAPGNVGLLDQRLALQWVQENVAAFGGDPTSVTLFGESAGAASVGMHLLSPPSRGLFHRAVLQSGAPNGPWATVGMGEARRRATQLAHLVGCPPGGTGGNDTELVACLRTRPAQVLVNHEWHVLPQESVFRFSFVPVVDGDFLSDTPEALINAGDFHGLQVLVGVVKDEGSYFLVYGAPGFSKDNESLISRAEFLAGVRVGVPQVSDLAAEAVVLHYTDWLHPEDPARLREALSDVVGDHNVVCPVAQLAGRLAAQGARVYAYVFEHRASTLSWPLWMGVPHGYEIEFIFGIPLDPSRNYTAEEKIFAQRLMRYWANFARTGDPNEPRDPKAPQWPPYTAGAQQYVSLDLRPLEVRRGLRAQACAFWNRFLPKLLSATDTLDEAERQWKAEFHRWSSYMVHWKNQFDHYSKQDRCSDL
SMILES,Potency,"activity change, negative = inhibition"
CCC(Cl)C(Cl)C(Cl)CC(Cl)C(Cl)C(C)Cl (centres undefined),inactive,
Nc1nc(CC(=O)O)cs1,inactive,
COc1ccc2cccc(CCNC(C)=O)c2c1,inactive,
Cc1cccc(Cl)c1,inactive,
CC(=O)C(C)=O,inactive,
O=C(/N=N/C(=O)OCc1ccccc1)OCc1ccccc1,inactive,
CCCCCCCCCCCCCCCCOS(=O)(=O)O,inactive,
CC1OCCC1=O (centres undefined),inactive,
OCCc1ccncc1,inactive,
O=C1CCCc2c1cc1ccc3cccc4ccc2c1c34,inactive,
CCNc1nc(NC(C)CC)nc(OC)n1 (centres undefined),inactive,
Clc1ccc2n[nH]nc2c1,inactive,
CC(C)=CCNc1ncnc2c1ncn2[C@@H]1O[C@H](CO)[C@@H](O)[C@H]1O,inactive,
CC(=O)c1cnccn1,inactive,
Cc1ccc(C(N)=O)cc1N,inactive,
NCC(=O)O,,0.434% [at 23.6 µM] (inactive)
CC(C)(COC(=O)c1ccccc1)COC(=O)c1ccccc1,inactive,
COc1cc(Cl)ccc1Oc1ccc(Cl)cc1Cl,inactive,
C[C@]12CC[C@H]3C(=CCc4cc(O)ccc43)[C@@H]1CCC2=O,inactive,
N#CCCCC(C#N)CCC#N (centres undefined),inactive,

SMILES,Potency,"activity change, negative = inhibition"
Nc1nc(N)c(-c2ccccc2)s1,inactive,
CC(C)Nc1nc(N)nc(Cl)n1,inactive,
CC(=O)OCCc1ccccc1,inactive,
CCOC(=O)c1ccc(N(C)C)cc1,inactive,
COC(=O)c1cc(S(N)(=O)=O)ccc1OC,inactive,
COc1cccc(OC)c1,inactive,
CO[Si](CCCCl)(OC)OC,inactive,
CCC1(C)C(=O)N(Cl)C(=O)N1Cl (centres undefined),inactive,
CC1=C2[C@H](/C=C(\C)C(=O)O)CC[C@@H](C)[C@H]2CC1,inactive,
CCO,inactive,
CCCO,inactive,
CC(C)CCOC(=O)CC(C)C,inactive,
CCCCC(CC)COP(=O)(O)O (centres undefined),inactive,
CCc1cc(Cc2cc(CC)c(N)c(CC)c2)cc(CC)c1N,inactive,
CC1(C)C(=O)C(C)(C)C1=O,inactive,
COc1ccc2[nH]c(S(=O)Cc3ncc(C)c(OC)c3C)nc2n1 (centres undefined),inactive,
O=C1OC(=O)c2ccccc21,inactive,
CCc1nccnc1C,inactive,
CC(C)=CCCC(C)CCOC(=O)C(C)C (centres undefined),inactive,
